The results in this text go back to publication PMC10812921, “Transcriptional Coactivator BOB1 (OBF1, OCA-B) Modulates the Specificity of DNA Recognition by the POU-Domain Factors OCT1 and OCT2 in a Monomeric Configuration”.

One assay has as its target POU1 (OCT1 POU domain) (human, UniProt P14859 260-458). Briefly: EMSA-SELEX-seq; no BOB1; 20 mM Tris-HCl pH 7.6, 140 mM NaCl, 10% glycerol, 0.5 mM EDTA, 0.05% Triton X-100, 0.1 mg/mL BSA, 0.1 mg/mL poly(dI-dC), 5 mM DTT, room temperature, 20 min; high values mean tight binding. The settings on record: protein: recombinant; dsDNA, one strand shown. Put shortly:
(§1)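 Tagged POU-domain proteins were expressed in E. coli BL21, purified under denaturing conditions and renatured. Then 30 ng was mixed with 300 ng of a PCR-amplified double-stranded random 35-nt library, with or without 28 ng coactivator protein, in 20 μL Tris–HCl pH 7.6 binding buffer for 20 min at RT. Complex bands were cut from native 6% PAGE, eluted and PCR-amplified over four rounds, then Illumina-sequenced. Binding preference is the percentage of sequenced 8-mers matching a motif pattern.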

A further assay has as its target T1, POU2 (OCT2 POU domain) (human, UniProt P09086 175-386).
T1 sequence: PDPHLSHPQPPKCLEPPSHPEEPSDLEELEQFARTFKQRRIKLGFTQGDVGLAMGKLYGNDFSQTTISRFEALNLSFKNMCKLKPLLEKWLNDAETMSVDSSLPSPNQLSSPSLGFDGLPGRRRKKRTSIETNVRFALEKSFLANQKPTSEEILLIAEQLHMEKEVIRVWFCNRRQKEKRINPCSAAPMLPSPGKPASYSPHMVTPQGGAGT
Described as above. The settings on record: protein: recombinant; dsDNA, one strand shown. The method in brief:
as §1

The target of assay [1] is POU1 (OCT1 POU domain);BOB1 (OBF1, OCA-B) (human;human, UniProt P14859;Q16633 260-458;1-256, |). Briefly: EMSA-SELEX-seq; with BOB1 (ternary complex band); 20 mM Tris-HCl pH 7.6, 140 mM NaCl, 10% glycerol, 0.5 mM EDTA, 0.05% Triton X-100, 0.1 mg/mL BSA, 0.1 mg/mL poly(dI-dC), 5 mM DTT, room temperature, 20 min; high values mean tight binding. The settings on record: protein: recombinant;recombinant; copies: 1;1; dsDNA, one strand shown. The method in brief:
as §1

Assay [2] deals with T2, POU2 (OCT2 POU domain);BOB1 (OBF1, OCA-B) (human;human, UniProt P09086;Q16633 175-386;1-256, |).
T2 sequence 1: T1 sequence
T2 sequence 2: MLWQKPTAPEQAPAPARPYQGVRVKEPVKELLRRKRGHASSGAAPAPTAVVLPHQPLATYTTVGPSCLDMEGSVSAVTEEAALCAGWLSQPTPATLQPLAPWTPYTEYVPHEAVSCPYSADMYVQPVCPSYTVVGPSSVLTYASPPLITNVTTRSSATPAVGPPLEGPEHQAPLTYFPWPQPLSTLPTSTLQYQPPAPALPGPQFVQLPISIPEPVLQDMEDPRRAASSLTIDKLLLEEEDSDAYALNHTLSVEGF
The description is as above. The settings on record: protein: recombinant;recombinant; copies: 1;1; dsDNA, one strand shown. Put shortly: as §1

POU1 (OCT1 POU domain), sequence (P14859 260-458): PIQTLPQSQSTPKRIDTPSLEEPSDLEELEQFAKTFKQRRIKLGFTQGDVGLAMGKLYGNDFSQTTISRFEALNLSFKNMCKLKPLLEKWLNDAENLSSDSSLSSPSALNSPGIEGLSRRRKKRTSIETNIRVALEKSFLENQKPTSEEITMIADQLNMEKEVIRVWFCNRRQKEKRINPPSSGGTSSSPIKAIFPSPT

Consider AGCACAAT, for which the binding signal is 0.0233 % of ANNNNAAN 8-mers with POU1 (OCT1 POU domain), 0.0311 % of ANNNNAAN 8-mers with POU2 (OCT2 POU domain), 0.0258 % of ANNNNAAN 8-mers in assay [1] and 0.0264 % of ANNNNAAN 8-mers in assay [2].
For the sequence AACGTAAC, the binding signal in the assay with POU1 (OCT1 POU domain) was 0.0179 % of ANNNNAAN 8-mers; in the assay with POU2 (OCT2 POU domain) it was 0.0236 % of ANNNNAAN 8-mers; in assay [1], 0.0211 % of ANNNNAAN 8-mers; in assay [2], 0.0272 % of ANNNNAAN 8-mers.
Turning to AGGGGAAA, the binding signal was 0.101 % of ANNNNAAN 8-mers with POU1 (OCT1 POU domain), 0.0794 % of ANNNNAAN 8-mers with POU2 (OCT2 POU domain), 0.109 % of ANNNNAAN 8-mers in assay [1] and 0.0826 % of ANNNNAAN 8-mers in assay [2].
Take AAATTAAT: the binding signal was 0.415 % of ANNNNAAN 8-mers with POU1 (OCT1 POU domain), 0.478 % of ANNNNAAN 8-mers with POU2 (OCT2 POU domain), 0.244 % of ANNNNAAN 8-mers in assay [1] and 0.287 % of ANNNNAAN 8-mers in assay [2].
As for ATAGGAAA, the binding signal in the assay with POU1 (OCT1 POU domain) is 0.131 % of ANNNNAAN 8-mers; with POU2 (OCT2 POU domain), 0.112 % of ANNNNAAN 8-mers; in assay [1], 0.213 % of ANNNNAAN 8-mers; in assay [2], 0.146 % of ANNNNAAN 8-mers.
ACGAGAAT: the binding signal with POU1 (OCT1 POU domain) was 0.0492 % of ANNNNAAN 8-mers; in the assay with POU2 (OCT2 POU domain), 0.0547 % of ANNNNAAN 8-mers; in assay [1] it was 0.0347 % of ANNNNAAN 8-mers; in assay [2], 0.0553 % of ANNNNAAN 8-mers.
Regarding ATATCAAC, the binding signal with POU1 (OCT1 POU domain) was 0.0481 % of ANNNNAAN 8-mers; in the assay with POU2 (OCT2 POU domain) it was 0.0449 % of ANNNNAAN 8-mers; in assay [1], 0.0367 % of ANNNNAAN 8-mers; in assay [2], 0.0471 % of ANNNNAAN 8-mers.
Taken in the same sequence, the figures for ACTTGAAC were 0.0183 % of ANNNNAAN 8-mers, 0.0207 % of ANNNNAAN 8-mers, 0.018 % of ANNNNAAN 8-mers and 0.0314 % of ANNNNAAN 8-mers.
As to ATTCGAAG, the binding signal with POU1 (OCT1 POU domain) is 0.0564 % of ANNNNAAN 8-mers; in the assay with POU2 (OCT2 POU domain), 0.0656 % of ANNNNAAN 8-mers; in assay [1], 0.0464 % of ANNNNAAN 8-mers; in assay [2], 0.0405 % of ANNNNAAN 8-mers.
In the case of AGCTGAAG, the binding signal is 0.0187 % of ANNNNAAN 8-mers in the assay with POU1 (OCT1 POU domain), 0.0265 % of ANNNNAAN 8-mers in the assay with POU2 (OCT2 POU domain), 0.025 % of ANNNNAAN 8-mers in assay [1] and 0.0223 % of ANNNNAAN 8-mers in assay [2].
Take AGCATAAC: the binding signal with POU1 (OCT1 POU domain) was 0.082 % of ANNNNAAN 8-mers; with POU2 (OCT2 POU domain), 0.099 % of ANNNNAAN 8-mers; in assay [1], 0.0207 % of ANNNNAAN 8-mers; in assay [2] it was 0.038 % of ANNNNAAN 8-mers.
The matching figures for ACAATAAG: 0.0339 % of ANNNNAAN 8-mers, 0.042 % of ANNNNAAN 8-mers, 0.0375 % of ANNNNAAN 8-mers and 0.0396 % of ANNNNAAN 8-mers.
Taken in the same sequence, the figures for AAAAAAAG were 0.0923 % of ANNNNAAN 8-mers, 0.0938 % of ANNNNAAN 8-mers, 0.111 % of ANNNNAAN 8-mers and 0.0842 % of ANNNNAAN 8-mers.
The matching figures for AGAACAAA: 0.032 % of ANNNNAAN 8-mers, 0.0524 % of ANNNNAAN 8-mers, 0.032 % of ANNNNAAN 8-mers and 0.033 % of ANNNNAAN 8-mers.
Consider ATACAAAA, for which the binding signal in the assay with POU1 (OCT1 POU domain) is 0.144 % of ANNNNAAN 8-mers; in the assay with POU2 (OCT2 POU domain), 0.0857 % of ANNNNAAN 8-mers; in assay [1], 0.195 % of ANNNNAAN 8-mers; in assay [2], 0.105 % of ANNNNAAN 8-mers.
The matching figures for ATCCGAAA: 0.0305 % of ANNNNAAN 8-mers, 0.0374 % of ANNNNAAN 8-mers, 0.0308 % of ANNNNAAN 8-mers and 0.0338 % of ANNNNAAN 8-mers.
